CYP2C9 inhib: blocks human cytochrome P450 2C9 | P11712 | CYP2C9 Supersomes, luciferin-H conversion, luminescence | inhibition, % at 5 µM | actives 20% (n = 96,000);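 active = blocking of liver enzyme CYP2C9 beyond about 50% at 5 µM, limit read from the data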
Cav32 inh: blocks human Cav3.2 T-type calcium channel. actives 4% (n = 100,000). AID 449739. Cav3.2-expressing cells, Fluo-4 calcium fluorescence FDSS; active compounds read low. O95180. B-score at 10 µM;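 active = single-dose well whose peak fluorescence ratio is a statistical outlier from its plate by either plate-standardised score or position-corrected B-score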
Target sequence (O95180 whole entry, looked up): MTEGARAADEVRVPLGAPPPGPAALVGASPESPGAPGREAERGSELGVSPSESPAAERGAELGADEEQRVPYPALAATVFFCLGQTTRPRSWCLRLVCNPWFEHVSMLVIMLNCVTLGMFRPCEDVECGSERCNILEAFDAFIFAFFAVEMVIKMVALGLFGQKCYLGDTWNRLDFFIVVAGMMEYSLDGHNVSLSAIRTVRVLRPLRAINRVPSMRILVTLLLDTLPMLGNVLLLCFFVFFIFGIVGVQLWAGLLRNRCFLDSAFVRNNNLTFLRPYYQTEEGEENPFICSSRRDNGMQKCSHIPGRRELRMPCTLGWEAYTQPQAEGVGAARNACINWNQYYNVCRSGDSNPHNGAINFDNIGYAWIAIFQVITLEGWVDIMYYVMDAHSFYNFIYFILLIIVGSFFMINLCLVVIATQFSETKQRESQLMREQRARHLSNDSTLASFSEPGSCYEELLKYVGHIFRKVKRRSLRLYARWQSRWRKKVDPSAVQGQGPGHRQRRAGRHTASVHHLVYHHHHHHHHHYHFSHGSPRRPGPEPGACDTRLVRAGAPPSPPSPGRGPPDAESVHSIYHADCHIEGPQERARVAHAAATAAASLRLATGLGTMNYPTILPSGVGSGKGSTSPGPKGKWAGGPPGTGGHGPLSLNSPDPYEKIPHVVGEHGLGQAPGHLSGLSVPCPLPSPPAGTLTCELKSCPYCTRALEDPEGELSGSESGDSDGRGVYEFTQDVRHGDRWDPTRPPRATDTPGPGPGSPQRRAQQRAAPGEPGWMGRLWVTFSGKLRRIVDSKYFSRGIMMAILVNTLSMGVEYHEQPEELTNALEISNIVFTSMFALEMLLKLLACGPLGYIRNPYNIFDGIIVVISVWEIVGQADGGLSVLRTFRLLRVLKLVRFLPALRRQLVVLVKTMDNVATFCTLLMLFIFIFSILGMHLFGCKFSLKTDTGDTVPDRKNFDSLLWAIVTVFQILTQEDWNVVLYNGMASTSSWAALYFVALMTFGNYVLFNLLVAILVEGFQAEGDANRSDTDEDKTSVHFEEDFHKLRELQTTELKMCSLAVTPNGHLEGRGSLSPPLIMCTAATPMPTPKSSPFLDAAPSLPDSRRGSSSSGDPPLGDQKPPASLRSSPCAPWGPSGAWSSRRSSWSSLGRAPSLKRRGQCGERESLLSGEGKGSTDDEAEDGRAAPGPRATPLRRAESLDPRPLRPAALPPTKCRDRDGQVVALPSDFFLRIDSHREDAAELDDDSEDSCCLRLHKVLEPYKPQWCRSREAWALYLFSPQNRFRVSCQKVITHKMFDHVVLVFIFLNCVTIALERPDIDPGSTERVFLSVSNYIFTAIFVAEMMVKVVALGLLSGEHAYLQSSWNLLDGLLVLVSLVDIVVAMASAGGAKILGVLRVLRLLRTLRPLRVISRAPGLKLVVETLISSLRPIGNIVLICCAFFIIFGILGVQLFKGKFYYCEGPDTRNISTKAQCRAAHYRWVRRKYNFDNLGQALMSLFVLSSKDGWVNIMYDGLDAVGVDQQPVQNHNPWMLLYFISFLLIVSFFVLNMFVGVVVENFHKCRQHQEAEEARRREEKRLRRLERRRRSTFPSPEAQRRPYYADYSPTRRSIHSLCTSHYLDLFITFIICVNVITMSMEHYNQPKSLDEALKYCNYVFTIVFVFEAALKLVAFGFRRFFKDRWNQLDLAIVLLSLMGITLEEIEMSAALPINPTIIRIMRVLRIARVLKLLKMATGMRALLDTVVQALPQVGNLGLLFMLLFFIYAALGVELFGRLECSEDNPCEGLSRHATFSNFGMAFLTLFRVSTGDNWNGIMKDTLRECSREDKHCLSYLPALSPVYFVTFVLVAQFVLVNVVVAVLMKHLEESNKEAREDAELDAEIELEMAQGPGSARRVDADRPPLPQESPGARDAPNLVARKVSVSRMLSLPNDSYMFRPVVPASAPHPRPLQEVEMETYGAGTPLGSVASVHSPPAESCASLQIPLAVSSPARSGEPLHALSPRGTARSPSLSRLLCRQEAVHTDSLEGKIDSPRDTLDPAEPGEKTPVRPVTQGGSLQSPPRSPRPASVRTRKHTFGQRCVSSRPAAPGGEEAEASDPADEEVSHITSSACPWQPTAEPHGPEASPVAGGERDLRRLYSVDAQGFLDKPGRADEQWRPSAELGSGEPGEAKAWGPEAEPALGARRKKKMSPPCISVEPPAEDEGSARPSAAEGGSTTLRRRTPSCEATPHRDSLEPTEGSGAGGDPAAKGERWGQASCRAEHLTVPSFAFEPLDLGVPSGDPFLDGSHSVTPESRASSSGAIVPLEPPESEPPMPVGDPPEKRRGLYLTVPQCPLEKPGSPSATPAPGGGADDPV
CYP2C9 activ: activators of human CYP2C9; recombinant CYP2C9, luciferin-H conversion, luminescence; active compounds read high; factor 1 = untreated enzyme, 0 = blocked; AID 1024; activation factor at 5 µM; actives 1.4% (n = 96,000);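 active = activation factor of 2 or more for CYP2C9 at a 5 µM dose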
CYP2C19 activ: cytochrome P450 2C19 (human) activation; P33261; recombinant CYP2C19, luciferin-H EGE luminescence; active compounds read high; 0 = fully inhibited enzyme, 1 = untreated enzyme; activation factor at 5 µM; 96,000 tested, under 10 active; AID 1025;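 active = activation factor of at least 2 at 5 µM in the primary screen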
CYP2C19 inhib: human CYP2C19 inhibition; P33261; CYP2C19 Supersomes, luciferin-H EGE luminescence, 30 min; inhibition, % at 5 µM; actives 21% (n = 96,000);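 active = CYP2C19 inhibition above a set limit at 5 µM in the primary screen, cut at about 50% in these data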
Each line names hits and unclear results; the compound was inactive in the other large screens. Compounds with a hit are over-represented: about 27% of the library has one in this group of screens.

COc1ccc(-c2cc(C(F)(F)F)c3c(=O)n(-c4ccccc4)[nH]c3n2)cc1	CYP2C9 inhib 62.7
O=C1CC2(CCCC2)Oc2ccc(F)cc21	none (no result: CYP2C9 inhib, CYP2C9 activ, CYP2C19 activ, CYP2C19 inhib)
COCCNC(=O)COc1cc(=O)n(C)c2ccccc12	none
O=C(Cc1cn2ccsc2n1)NCCc1ccc(F)cc1	CYP2C19 inhib 72
O=C(COc1ccc(Cl)cc1)Nc1ccc(C(=O)NCc2cccnc2)cc1	none
OC(COc1ccc2ccccc2c1)Cn1ccnc1 (stereo not drawn)	CYP2C9 inhib 98, CYP2C19 inhib 100
COc1ccc(OC)c(N2C(=O)CC(Cc3ccc(Cl)cc3)C2=O)c1 (stereo not drawn)	none (no result: CYP2C9 inhib, CYP2C9 activ, CYP2C19 activ, CYP2C19 inhib)
COc1ccc2nc(SCc3nc(N)nc(Nc4ccccc4)n3)[nH]c2c1	CYP2C9 inhib 98, CYP2C19 inhib 81
CN1CCN(c2ccc([N+](=O)[O-])cc2NC(=O)c2ccccc2Cl)CC1	none
COc1cccc(-c2csc(NC(=O)C3CC3)n2)c1	none (no result: Cav32 inh)
O=C1c2ccccc2C(=O)N1CCCc1nc2ccccc2c(=O)n1-c1cccnc1	CYP2C9 inhib 63.2
CC(NS(=O)(=O)c1ccc(Cl)cc1)C(=O)NCc1ccco1 (stereo not drawn)	CYP2C19 inhib 66 (no result: Cav32 inh)
CCCCc1cc(=O)oc2cc(C)c(CN3CCCC3)c(O)c12	CYP2C9 inhib 58
O=[N+]([O-])c1cc2c(cc1/C=N\NS(=O)(=O)c1ccccc1)OCO2	CYP2C9 inhib 81.8
O=C(OCn1nnc2ccccc2c1=O)c1ccc2ccccc2n1	none
CCCc1nc2ccccc2c(=O)n1-c1c(C)n(C)n(-c2ccccc2)c1=O	none
COc1ccc(Cc2nc(-c3cccs3)no2)cc1OC	CYP2C9 inhib 65.1, CYP2C19 inhib 78.0
COc1cc(S(=O)(=O)NC2CCCC2)ccc1Cl	CYP2C9 activ 3, CYP2C19 inhib 94
O=C(N1CCOCC1)N1CCC(NC(=O)C23CC4CC(CC(C4)C2)C3)CC1	none (no result: CYP2C9 inhib, CYP2C9 activ, CYP2C19 activ, CYP2C19 inhib)
CSc1ccccc1NC(=O)COc1ccc(S(=O)(=O)N2CCCC2)cc1	CYP2C9 inhib 79.5
Clc1ccc(-c2nnc3sc(-c4ccco4)nn23)c(Cl)c1	none (no result: Cav32 inh)
COc1cc(C2CC(=O)N(CC(=O)NCc3ccco3)c3ccccc3S2)cc(OC)c1OC (stereo not drawn)	CYP2C9 inhib 71, CYP2C19 inhib 65
CCOC(=O)c1sc(NC(=O)CN(CC)CC)c(C(=O)OCC)c1C	CYP2C9 inhib 76.5
CN(C)NC(=O)c1ccsc1NC(=O)c1ccc(S(=O)(=O)N(C)C)cc1	none (no result: CYP2C9 inhib, CYP2C9 activ, CYP2C19 activ, CYP2C19 inhib)
Cc1ccc(S(=O)(=O)N(CC(=O)NCc2ccncc2)C2CCCCC2)cc1	CYP2C9 inhib 93, CYP2C19 inhib 99
COCCCn1c2nc3ccccc3nc2c2c(=O)n(Cc3ccccc3Cl)cnc21	none
Cc1cc2ncn(S(=O)(=O)N(C)C)c2cc1C	none
O=C1NC(=O)c2cc(NC(=O)C3CCCO3)ccc21 (stereo not drawn)	CYP2C9 inhib 86
Cc1ccc2cccc(NC(=S)NC(=O)c3ccccc3)c2n1	CYP2C9 activ 2.7
Nc1cc(-c2ccc(Cl)cc2)nn1S(=O)(=O)c1ccccc1	CYP2C9 inhib 83, CYP2C19 inhib 64
C/C(=N/OC(=O)c1cccc(Cl)c1)c1nccs1	none (no result: Cav32 inh)
COc1ccc(-n2c(Cc3cccn3C)nnc2SCC(=O)Nc2cccc(F)c2)cc1	CYP2C9 inhib 50.1, Cav32 inh -4.55, CYP2C19 inhib 50.6
CC(NC(=O)c1ccc(NS(C)(=O)=O)cc1)c1ccccc1 (stereo not drawn)	none
O=C(NCc1cccnc1)c1ccc(CN2CCc3ccccc3C2)cc1	none (no result: CYP2C9 inhib, CYP2C9 activ, CYP2C19 activ, CYP2C19 inhib)
Cc1n[nH]c(C)c1S(=O)(=O)N1CCN(C2CCCCC2)CC1	none
COc1ccccc1-c1c(C(F)(F)F)oc2cc(OC(=O)c3cccc([N+](=O)[O-])c3C)ccc2c1=O	CYP2C9 inhib 73, CYP2C19 inhib 76
CCn1cc(SCC(=O)N2CCc3ccccc32)c2ccccc21	CYP2C9 inhib 60.3, CYP2C19 inhib 61.4
COc1ccc(-n2c(Cc3cccn3C)nnc2SCC(=O)Nc2ccc(Cl)cc2)cc1	CYP2C9 inhib 85.2, Cav32 inh -4.47
O=C(Cc1ccccc1)n1nc(-c2ccco2)nc1SCc1ccccc1	CYP2C19 inhib 68
COc1ccc(CNC(=O)c2ccc(NC(=O)C3CCCO3)cc2)cc1 (stereo not drawn)	none
Cc1ccccc1OCC(=O)N1N=C(C(F)(F)F)CC1(O)C(C)(C)C (stereo not drawn)	Cav32 inh -8.24 (no result: CYP2C9 inhib, CYP2C9 activ, CYP2C19 activ, CYP2C19 inhib)
CC(=O)Nc1ccc(S(=O)(=O)N2CCN(c3cc(C)nc4ccccc34)CC2)cc1	CYP2C9 inhib 66
O=C1c2ccccc2C(=O)N1CCCCSc1nnc2c(Cl)cc(Cl)cn12	none
COc1ccc(OC)c(NC(=O)CCN2CCCCCC2)c1	none (no result: CYP2C9 inhib, CYP2C9 activ, CYP2C19 activ, CYP2C19 inhib)
CCC(=O)Nc1cc(Cl)ccc1N1CCN(C(=O)CC)CC1	none
Cc1ccccc1NC(=O)NCC1CCCO1 (stereo not drawn)	none
O=C1C(=O)c2c(C(=O)c3ccccc3)coc2-c2ccccc21	CYP2C9 inhib 94.7, CYP2C19 inhib 82.5
COC(=O)CCC(=O)Nc1ccc(Cl)c(Cl)c1	none
Oc1ccccc1C1Nc2cccc3cccc(c23)N1	none
CCOC(=O)CSc1snnc1-c1ccccc1	none
CC(C)CCN(C(=O)CNC(=O)c1ccco1)C(C(=O)NC1CCCCC1)c1ccco1 (stereo not drawn)	CYP2C9 inhib 51, CYP2C19 inhib 70
O=C(CCN1CCOCC1)c1ccc2c(c1)OCCO2	none (no result: CYP2C9 inhib, CYP2C9 activ, CYP2C19 activ, CYP2C19 inhib)
COc1cc(O)c(C(CC(=O)N2CCCCC2)c2ccc(N(C)C)cc2)c(OC)c1 (stereo not drawn)	none (no result: CYP2C9 inhib, CYP2C9 activ, CYP2C19 activ, CYP2C19 inhib)
O=C(NC1=NCCS1)c1csc2ccccc12	none
CC(=O)N1c2ccccc2C(=O)C1N1CCCCC1 (stereo not drawn)	none
CCOC(=O)c1cccc(NC(=O)CSc2nnc(-c3cccnc3)n2CC)c1	CYP2C9 inhib 63.7, CYP2C19 inhib 52.9
CCOC(=O)c1cc(CC)sc1NC(=O)C(c1ccccc1)c1ccccc1	none
Cn1c(-c2ccc(CN3CCCCC3)o2)nc2ccccc21	none (no result: Cav32 inh)
Cn1c(SCc2nc(-c3ccccc3)no2)nnc1-c1cccs1	none (no result: CYP2C9 inhib, CYP2C9 activ, CYP2C19 activ, CYP2C19 inhib)
COC(=O)c1c(-c2cccc3ccccc23)csc1NC(=O)Cc1ccc(OC)c(OC)c1	CYP2C9 inhib 87, CYP2C19 inhib 62 (no result: Cav32 inh)
O=C(O)c1ccc(Sc2nnnn2-c2ccccc2)c([N+](=O)[O-])c1	none
COc1ccc(Cc2nnc(NC(=O)c3c(-c4ccccc4)noc3C)s2)cc1OC	CYP2C9 inhib 53.7 (no result: Cav32 inh)
COc1ccc(S(=O)(=O)N(Cc2ccc(OC)c(OC)c2)Cc2ccco2)cc1	CYP2C19 inhib 59.2 (no result: Cav32 inh)
CCOC(=O)N1CCC(N2CC34C=CC(O3)C(C(=O)Nc3ccc(F)cc3)C4C2=O)CC1 (stereo not drawn)	none
COc1ccccc1-n1nnnc1SCc1ccccc1	CYP2C19 inhib 75
COc1ccccc1NC(=O)CSc1nc2ncccc2[nH]1	none
CC(=O)NCCOc1cccc2ccccc12	CYP2C19 inhib 55.7
O=C(Cn1c(C(=O)N2CCN(C3CCCC3)CC2)cc2sccc21)c1ccccc1	CYP2C19 inhib 80.0

High-throughput results: PubChem, several laboratories
